# Compounds with a hit are over-represented: about 3.3% of the library has one in this group of screens.
# ERAP1 inh: inhibitors of human ERAP1 aminopeptidase; Q9NZ08; recombinant ERAP1, Leu-AMC fluorescence, 60 min; inhibition, % at 10.7 µM; 340,000 compounds, 0.15% hits;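 active = mean replicate inhibition of at least 30%, or all replicates individually reaching that 30% level; inactive = mean below 30% and not every replicate reaching it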;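 also: 0% = neutral control wells and 100% = L-leucinethiol positive control wells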
# Casp6 inh: blocks human caspase-6 cleavage activity. P55212. purified caspase-6, Z-VEID-R110 cleavage fluorescence. inhibition, % at 12.5 µM. 350,000 compounds, 0.53% hits. AID 686996;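 active = mean inhibition across replicates at least about 35%, with every replicate also reaching that limit, limit read from the data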;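 also: 0% = median of neutral control wells and 100% = no fluorescence left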
# SIRT5 block: sirtuin-5 (human) deacylase inhibition; Purified SirT5, succinyl-peptide AMC, trypsin-coupled fluorescence; inhibition, % at 15 µM; 330,000 compounds, 1.1% hits; AID 652115; in the data active = inhibition above about 15%
# Target sequence (Q9NXA8 whole entry, looked up): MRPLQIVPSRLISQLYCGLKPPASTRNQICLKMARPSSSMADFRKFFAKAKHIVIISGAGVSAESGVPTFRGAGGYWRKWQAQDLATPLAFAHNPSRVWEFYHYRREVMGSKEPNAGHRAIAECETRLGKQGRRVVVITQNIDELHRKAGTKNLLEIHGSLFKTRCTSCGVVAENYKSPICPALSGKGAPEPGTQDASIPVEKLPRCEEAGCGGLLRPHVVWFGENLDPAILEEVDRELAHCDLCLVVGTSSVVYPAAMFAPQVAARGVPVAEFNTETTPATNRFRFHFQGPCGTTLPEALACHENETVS
# INS-1E GSIS act: GLuc luminescence reporter in INS-1E cells, primary screen for activators of glucose-dependent secretion of insulin | 370,000 compounds, 0.61% hits | INS-1E GLuc reporter insulin secretion, 2-3 h | activation, % at 16.6 µM | AID 743287;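 active = lowest replicate activation of at least 40%, so every replicate reaches that level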;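 also: 0% = median of neutral control wells and 100% = median of IBMX positive control wells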
# FGF22 binding: shifts melting point of recombinant human FGF22; activity (Tm shift, normalised), % at 9.99 µM; Q9HCT0; recombinant FGF22 thermal shift, SYPRO orange fluorescence; percent of sucrose octasulfate shift, DMSO zero; 340,000 compounds, 1.5% hits;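 active = mean Tm shift, scaled 0 neutral to 100 positive control, at about 1.3% or above, every replicate too, limit read from the data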
# Target sequence (Q9HCT0 whole entry, looked up): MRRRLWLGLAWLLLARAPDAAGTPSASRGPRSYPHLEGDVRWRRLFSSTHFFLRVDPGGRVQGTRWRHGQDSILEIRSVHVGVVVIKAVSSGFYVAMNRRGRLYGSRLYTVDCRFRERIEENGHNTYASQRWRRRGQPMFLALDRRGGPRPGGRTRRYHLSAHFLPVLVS
# Numbers without * were called inactive; · = no result given.
SMILES,ERAP1 inh,Casp6 inh,SIRT5 block,INS-1E GSIS act,FGF22 binding
CCOC(=O)c1c[nH]n2c(=S)ncnc12,2,-4,·,·,43*
CCC(c1nnnn1C(C)(C)C)N1CCN(Cc2ccccc2OC)CC1 (stereo unspecified),-3,1,17*,4,0
C[C@@H]1CN([C@@H](C)CO)C(=O)c2cccc(NC(=O)C3CCCCC3)c2O[C@@H]1CN(C)CC1CC1,0,-1,13,2,0
CCCCOCCCNC(=O)C[C@@H]1C[C@@]2(C(=O)OCC)CCC=C2N(Cc2ccco2)C1=O,-2,49*,-6,12,0
CCn1c(O)c(N=NC(=O)CNC(=O)c2ccco2)c2ccccc21,4,-2,-5,9,0
CO[C@H]1CN(C)C(=O)c2cc(NC(=O)Nc3cccc(F)c3)ccc2OC[C@@H](C)N(C(=O)Nc2c(C)noc2C)C[C@@H]1C,-2,-2,4,-8,0
O=C(O)CN1C(=O)/C(=C/c2ccc(SCc3ccccc3)o2)SC1=S,3,52*,6,-18,·
COc1ccc(N(CC(=O)Nc2cccnc2)S(C)(=O)=O)cc1,5,0,-1,-1,43*
Cc1ccc(-c2nnc(SCC(=O)NC3CCCC3)n2N)cc1,3,2,·,·,44*
Cc1cc(C)cc(CSCC(=O)N/N=C/c2ccc(OCC(=O)NCc3ccco3)cc2)c1,0,4,20*,1,0
COc1cc(OC)c(OC)cc1CCC(C)NC(=O)Cc1ccccc1 (stereo unspecified),2,-1,-3,44*,0
C[C@@H]1CCCCO[C@@H](CN(C)CC2CCCCC2)[C@@H](C)CN([C@@H](C)CO)C(=O)c2cc(NS(=O)(=O)c3cccs3)ccc2O1,-3,0,1,-3,0
C=CCOc1ccc(C2NC(=S)NC(C)=C2C(=O)c2ccccc2)cc1OC (stereo unspecified),·,·,·,1,·
CCS(=O)(=O)N1[C@@H](CO)[C@H](c2ccccc2)C12CN(C(=O)C1CC1)C2,-2,1,7,1,0
C[C@@H](NC(=O)C[C@H]1CC[C@H]2[C@@H](COC[C@H](O)CN2C)O1)c1ccccc1,0,-2,-2,17,0
COc1ccc(NC(=O)Nc2ccc3c(c2)C(=O)N([C@@H](C)CO)C[C@H](C)[C@@H](CN(C)C(=O)Nc2ccc(F)cc2)OCCCC[C@H](C)O3)cc1,0,0,17*,-37,0
C[C@@H]1CCCCO[C@@H](CN(C)S(=O)(=O)c2ccc(Cl)cc2)[C@H](C)CN([C@@H](C)CO)C(=O)c2cc(NS(=O)(=O)c3ccc(Cl)cc3)ccc2O1,·,·,·,-4,0
COc1cc(CO)cc(Br)c1OCC(=O)Nc1cccc2ccccc12,·,1,-5,48*,0
O=C(NNC(=S)Nc1ccccc1)C1CCCCC1,-3,-3,-2,-9,44*
C[C@@H]1CN([C@H](C)CO)S(=O)(=O)c2ccc(C3=CCCCC3)cc2O[C@H]1CN(C)C(=O)C1CCCCC1,-2,-1,9,-9,0
O=C(Nc1cccc(-c2cn3ccccc3n2)c1)c1cc2ccccc2oc1=O,3,-5,19*,1,0
COc1ccccc1CN1CC[C@@H]2[C@H]1c1cc(-c3ccc(C(=O)N(C)C)cc3)ccc1N[C@@H]2CO,-7,1,1,2,0
CCN(C(=O)CSc1nc2scc(-c3ccccc3)c2c(=O)n1N)C1CCS(=O)(=O)C1 (stereo unspecified),-3,1,20*,4,0
C[C@@H]1CN([C@@H](C)CO)C(=O)c2c(c3ccccc3n2C)-c2ccccc2CO[C@@H]1CN(C)Cc1cccc(O)c1,-1,0,23*,-20,0
C[C@@H]1CN([C@H](C)CO)C(=O)c2cccc(NC(=O)Nc3ccccc3)c2O[C@H]1CN(C)Cc1ccc2c(c1)OCO2,1,1,-1,-6,0
SMILES,ERAP1 inh,Casp6 inh,SIRT5 block,INS-1E GSIS act,FGF22 binding
COC(=O)CCS(=O)(=O)c1ccc(Cl)cc1,·,·,·,17,·
Cc1ccc2cccc(S(=O)(=O)N3CCCc4ccccc43)c2n1,1,1,0,11,43*
CCOc1cc(C(=O)OCC(=O)Nc2cc(C)on2)ccc1OCC(C)C,1,0,10,-7,44*
CO[C@H]1CN(C)C(=O)c2cc(NC(=O)NC(C)C)ccc2OC[C@@H](C)N(CCC(F)(F)F)C[C@H]1C,·,·,·,0,·
COc1ccccc1C#Cc1ccc([C@H]2[C@@H](C#N)N(C(=O)C3CC3)[C@@H]2CO)cc1,1,2,-10,12,0
COc1ccc(S(=O)(=O)N[C@H]2C=C[C@@H](CC(=O)NCCc3ccccc3)O[C@@H]2CO)cc1,-1,1,0,8,0
CC(=O)c1cccc(NC(=O)CCC(=O)Oc2ccc(C)cc2)c1,-2,1,-3,222*,0
C[C@H](CO)N1C[C@H](C)[C@@H](CN(C)Cc2ccc(-c3ccccc3)cc2)Oc2c(NC(=O)Nc3ccc(C(F)(F)F)cc3)cccc2C1=O,0,-3,2.6*,-11,-1
O=C1CCC/C(=N/Nc2ccc(Cl)cc2)C1,0,-4,-4,10,44*
CCCCNc1nc(N)ncc1[N+](=O)[O-],2,-1,30*,55*,0
COc1cccc2c1nc(C)c1cc(C)oc12,0,2,-5,7,·
CC1CCC(C(C)C)C(OC(=O)Cn2c(-c3ccc(Cl)cc3)[n+](C)c3ccccc32)C1 (stereo unspecified),31*,11,0,88,0
COc1ccc(/C=C/C2=CCN(Cc3ccc(OC)cc3)CC2)cc1,0,-6,-3,-23,43*
Cc1ccc(N(C(=O)c2csnn2)C(C(=O)NC2CCCCC2)c2ccco2)cc1 (stereo unspecified),-1,0,79*,-19,0
Cc1ccc([C@@H]2CC=C(C(=O)O)[C@H](c3ccc(Br)cc3)N2S(=O)(=O)c2ccc(C)cc2)cc1,·,17,4,-18,0
COc1ccc(NC(=O)C2(C)Cc3c(-c4cccc(C(N)=O)c4)ccnc3O2)cc1OC (stereo unspecified),2,4,1,-19,0
O=C(Nc1cc(F)ccc1F)N1CC(=O)N2[C@H](CO)[C@H](c3ccc(C#CC4CCCCC4)cc3)[C@@H]2C1,-1,1,17*,-13,-1
CCNc1nc(NCC)nc(N(C#N)C(C)C)n1,·,1,-3,48*,0
CN(CC(=O)Nc1ccccc1Cl)C(=O)COC(=O)c1ccc(-c2ccc(O)cc2)cc1,2,2,-6,3,0
O=C(CN1CCc2ccccc2C1)NC1CCCC1,-2,0,0,3,43*
O=C(c1ccc(F)cc1)N1CCOCC1,-1,-1,22*,-10,0
CCCN(C)C[C@@H]1Oc2cc(-c3ccncc3)ccc2S(=O)(=O)N([C@@H](C)CO)C[C@@H]1C,5,2,12,14,-1
C[C@H](CO)N1C[C@H](C)[C@H](CN(C)Cc2ccccc2)Oc2ccc(NC(=O)CCN3CCOCC3)cc2C1=O,2,-1,-1,5,-1
CC(C)NC(=O)N[C@H]1CC[C@H](CCn2cc(-c3ccc(F)cc3)nn2)O[C@H]1CO,0,1,0,7,1
O=C(C[C@H]1CC[C@@H]2NC[C@H](O)COC[C@H]2O1)Nc1ccccc1,0,0,0,8,0

# Assay outcomes: PubChem, Broad Institute
